Inconclusive results are not listed. Calls of active or inactive are those of the source. Calls come from the whole dose curve; as a rule, active = well fitted inhibition curve with a large enough effect; inconclusive = small, poorly fitted or top-dose-only effect; inactive = flat fitted curve, though single readings scatter.
These compounds were tested on CP247 (assay: qHTS profiling for inhibitors of Plasmodium falciparum proliferation (AID 504749; note: nearly all actives have a fitted effect of over 60% in size;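 for activity, negative = inhibition: 0% = DMSO vehicle and full inhibition = artemisinin control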)). Details: P. falciparum in erythrocytes, SYBR Green DNA, 72 h; series mostly up to 28.7 µM; activity, negative = inhibition: at the top concentration.
How it was run: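 Three-day growth assay of blood-stage parasites in erythrocytes (0.3% parasitemia, 2.5% hematocrit) at 37 C, 5% CO2, quantified by SYBR Green DNA staining after overnight detergent lysis.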
Potency is the fitted concentration of half-maximal effect.

Row | Compound | activity, negative = inhibition | Potency
1 | O=C(CCl)c1ccc(Oc2ccc(C(=O)CCl)cc2)cc1 | -2.54% (inactive) | –
2 | O=[N+]([O-])c1ccc(F)c([N+](=O)[O-])c1 | 11.6% (inactive) | –
3 | N#CC1(N2CCCCC2)CCCCC1 | 6.08% (inactive) | –
4 | CN1C2CCC1CC(OC(c1ccccc1)c1ccc(Cl)cc1)C2 (centres undefined) | – | 10 µM (active)
5 | O=[N+]([O-])C(Br)(CO)CO | -26.8% (inactive) | –
6 | Clc1ccccc1Cl | -2.68% (inactive) | –
7 | CC(C)Nc1ccc(Nc2ccccc2)cc1 | – | 4.47 µM (active)
8 | CC(=O)O[C@H]1CC[C@H]2[C@@H]3CCC4=CC(=O)CCC4=C3C=C[C@]12C | -18.9% (inactive) | –
9 | CCCC(C)(COC(N)=O)COC(=O)NC1CC1 (centres undefined) | 5.18% (inactive) | –
10 | CNC1(c2ccccc2Cl)CCCCC1=O (centres undefined) | – | inactive
11 | FC(F)OC(F)(F)C(F)Cl (centres undefined) | 3.47% (inactive) | –
12 | O=C/C=C/c1ccccc1 | 7.45% (inactive) | –
13 | S=C(S)N1CCNCC1 | -1.97% (inactive) | –
14 | CNC(C)C(O)c1ccc(O)cc1 (centres undefined) | 0.443% (inactive) | –
15 | CCCCCCCCOC(=O)c1ccccc1C(=O)OCCCCCCCC | 1.54% (inactive) | –
16 | [O]=[Cr](=[O])([OH])[O][Cr](=[O])(=[O])[OH] | – | inactive
17 | CCCCCl | 0.389% (inactive) | –
18 | ClC(Cl)(Cl)Cl | 4.82% (inactive) | –
19 | CC(C)(C)c1cc(O)ccc1O | – | 4.47 µM (active)
20 | O=C1C2CC=CCC2C(=O)N1SC(Cl)(Cl)Cl (centres undefined) | 8.16% (inactive) | –

Row | Compound | activity, negative = inhibition | Potency
21 | CCOC(=O)c1ccccc1C(=O)OCC | 21.7% (inactive) | –
22 | NCC(O)c1cccc(O)c1 (centres undefined) | 10% (inactive) | –
23 | O=C(OCCN1CCCCC1)C(O)(c1ccccc1)c1ccccc1 | 10.3% (inactive) | –
24 | c1ccc2cc(CC3=NCCN3)ccc2c1 | 2.26% (inactive) | –
25 | CCCCCCCCCC(=O)O[C@H]1CC[C@H]2[C@@H]3CCC4=CC(=O)CC[C@]4(C)[C@H]3CC[C@]12C | 22.4% (inactive) | –
26 | O=[N+]([O-])c1ccccc1 | 13.4% (inactive) | –
27 | O=C(CS(=O)C(c1ccccc1)c1ccccc1)NO (centres undefined) | 2.6% (inactive) | –
28 | CC(Cc1ccccc1)NC=O (centres undefined) | 7.97% (inactive) | –
29 | ClC1C(Cl)C(Cl)C(Cl)C(Cl)C1Cl (centres undefined) | 6.71% (inactive) | –
30 | O=CC=O | 2.9% (inactive) | –
31 | COC([CH2][Hg])CNC(=O)c1ccccc1OCC(=O)O (centres undefined) | -11.1% (inactive) | –
32 | C[N+]1(C)C2CCC1CC(OC(=O)c1c[nH]c3ccccc13)C2 (centres undefined) | 10.9% (inactive) | –
33 | CC(=O)OO | 8.11% (inactive) | –
34 | [N-]=[N+]=CC(=O)OCC(N)C(=O)O (centres undefined) | 7.6% (inactive) | –
35 | CCC1(C)CC(=O)NC(=O)C1 | 5.02% [at 12.8 µM] (inactive) | –
36 | O=C(O)C(Cl)(Cl)Cl | 10.7% (inactive) | –
37 | C#CC(C)(O)CC (centres undefined) | 15.9% (inactive) | –
38 | O=S(=O)(O)c1cc(O)ccc1O | 10.3% [at 12.8 µM] (inactive) | –
39 | N#CN | 7.09% (inactive) | –

Reference: PubChem BioAssay (NCATS)
